Results as given in PubChem BioAssay AID1246 (Columbia University Molecular Screening Center, 2008).
The campaign covered roughly 120,000 compounds. About 840 (0.7%) were called active.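 Rule for the calls: active = inhibition above the batch mean plus 3 SD, and confirmed as a hit on visual image review (cut at about 43% in these data); inconclusive = passes the inhibition cutoff but fails visual image review; inactive = the rest.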 The entries come from a sample that favours actives as a whole.

Assay: E-selectin induction blockers in HUVEC – imaging, immunofluorescence, high content, primary screen (AID 1246);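 note: 0% = TNF-stimulated DMSO wells and 100% = unstimulated control wells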
Details: HUVEC TNFa-induced E-selectin immunofluorescence, at 2 µM, hits give high values

inhibition, inactive:
COc1ccc(C2/C(=C(/O)c3ccccc3)C(=O)C(=O)N2c2ncccn2)cc1OC (centres undefined) -2.78%
Cc1ccc(C)c(Cn2cnc3c(oc4ccccc43)c2=O)c1 -10.7%
Cc1cccc(C(=O)NNC(=O)c2cccc([N+](=O)[O-])c2)c1 -0.72%
CCOC(=O)c1c(-c2ccc(C)cc2C)csc1NC(=O)CSc1nnnn1C -25.1%
COc1ccc(CCNC(=O)CC2SC(=Nc3cc(C)cc(C)c3)NC2=O)cc1OC (centres undefined) -40.4%
Cn1c(-c2ccc(F)cc2)cnc1SCC(=O)NNC(=O)Cc1ccccc1 -21.1%
CC12CCC(C(=O)N(NC(=O)c3ccccc3O)C1=O)C2(C)C (centres undefined) -1.25%
CSc1nc(C)cc(SC(C(C)=O)C(=O)Nc2ccccc2)n1 (centres undefined) -11.9%
N/C(Cc1ccc([N+](=O)[O-])cc1)=N\OC(=O)C1CCCCC1 -1.96%
CCCCOc1ccc(N(CC(=O)NCC2CCCO2)C(=O)CCC(=O)Nc2cc(C)ccn2)cc1 (centres undefined) 13.7%
COc1ccc(CN2CCNC(=O)C2CC(=O)N(C)Cc2ccccn2)cc1OC (centres undefined) -8.81%
COc1ccc(Sc2nc(-c3ccccc3)ncc2OC)cc1 -16.9%
CCN(C(=O)CN1CCN(Cc2ccccc2)CC1)c1c(N)n(Cc2ccccc2)c(=O)[nH]c1=O -54.5%
COc1ccc(-c2nnn(Cc3nc(N)nc(N4CCCCC4)n3)n2)cc1 -40.4%
CC(=O)c1ccc(-c2nnc(CCC(=O)N(C)Cc3cnc4ccccn34)o2)s1 4.22%
COc1ccc(Cc2nnc(NS(=O)(=O)Cc3ccccc3)s2)cc1 55.2%
Brc1cc(/C=N/n2cnnc2)oc1Br -13.4%
Cc1cc(OC(=O)c2ccccc2)c([N+](=O)[O-])c(=O)[nH]1 -11.2%
C/[N+]([O-])=C\c1ccc([N+](=O)[O-])o1 -20.9%
O=C(NCC1CCCO1)C1CCN(C2CCN(C(=O)C3CCCCC3)CC2)CC1 (centres undefined) 13%
CN1CCN(CCCCOc2ccccc2-c2ccccc2)CC1 -23.6%
Cn1cccc1C(C#N)c1ccccc1C#N (centres undefined) 20.5%
COc1ccc(NC(=S)Nc2ccccc2Cl)cn1 -66.9%
COc1ccc(NC(=O)CN2C(=O)CSC2=O)cc1 -1.6%
CCC(C)NC(=O)/C=C/c1ccc(S(=O)(=O)NCc2ccco2)cc1 (centres undefined) 1.55%
Cc1cc(C)n2nc(C(=O)N3CCN(Cc4ccc5c(c4)OCO5)CC3)nc2n1 -35.2%
Cc1ccc(N2CCN(C3=NC(=O)/C(=C\c4cccs4)S3)CC2)cc1 -36.9%
COc1ccc(NC(=O)CCNS(=O)(=O)c2ccc3c(c2)c(=O)n(C)c(=O)n3C)cc1OC -38.9%
CC(=O)c1ccc(N=C2SCCCN2C(=O)C2CCCCC2)cc1 7.89%
CC(=O)NCCn1c(SCC(=O)Nc2ccc(C)cc2)nc2ccccc2c1=O -10.7%

inhibition, active:
CCC(=O)Nc1cccc(NC(=O)CSc2nnc(-c3ccc(NS(C)(=O)=O)cc3)n2C)c1 64.3%
CCOC(=O)c1c(NC(=O)CSc2nnc(CNc3ccc(C)cc3C)o2)sc(C)c1C 74.5%
Cc1cc(NC(=O)CCC(=O)N(CC(=O)NCC2CCCO2)c2ccccc2C)no1 (centres undefined) 66.4%
CC1=NN(C(C)C)C(=O)C1 53.9%
